PubChem BioAssay (NCATS)
Inconclusive results are not listed. Calls of active or inactive are those of the source. Calls follow the shape of the full dose curve.

These compounds were tested against Atrial natriuretic peptide receptor 1 (Homo sapiens) (UniProt P16066) (assay: Natriuretic polypeptide receptor (hNpr1) antagonism - Pilot CMLD screen (AID 1347052;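 also: HEK293 cells with hNpr1 stimulated by hNppA peptide at 0.1 nM; cGMP level read as GloSensor luciferase luminescence after agonist stimulation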)). Conditions: HEK293 hNpr1 GloSensor cGMP luminescence, ANP-stimulated; series mostly up to 9.22 µM; activity change, negative = inhibition: at the top concentration.
% is scaled to controls: 0 for no effect and ±100 for the full control effect.

Sequence of Atrial natriuretic peptide receptor 1 (Homo sapiens) (P16066 whole entry, looked up): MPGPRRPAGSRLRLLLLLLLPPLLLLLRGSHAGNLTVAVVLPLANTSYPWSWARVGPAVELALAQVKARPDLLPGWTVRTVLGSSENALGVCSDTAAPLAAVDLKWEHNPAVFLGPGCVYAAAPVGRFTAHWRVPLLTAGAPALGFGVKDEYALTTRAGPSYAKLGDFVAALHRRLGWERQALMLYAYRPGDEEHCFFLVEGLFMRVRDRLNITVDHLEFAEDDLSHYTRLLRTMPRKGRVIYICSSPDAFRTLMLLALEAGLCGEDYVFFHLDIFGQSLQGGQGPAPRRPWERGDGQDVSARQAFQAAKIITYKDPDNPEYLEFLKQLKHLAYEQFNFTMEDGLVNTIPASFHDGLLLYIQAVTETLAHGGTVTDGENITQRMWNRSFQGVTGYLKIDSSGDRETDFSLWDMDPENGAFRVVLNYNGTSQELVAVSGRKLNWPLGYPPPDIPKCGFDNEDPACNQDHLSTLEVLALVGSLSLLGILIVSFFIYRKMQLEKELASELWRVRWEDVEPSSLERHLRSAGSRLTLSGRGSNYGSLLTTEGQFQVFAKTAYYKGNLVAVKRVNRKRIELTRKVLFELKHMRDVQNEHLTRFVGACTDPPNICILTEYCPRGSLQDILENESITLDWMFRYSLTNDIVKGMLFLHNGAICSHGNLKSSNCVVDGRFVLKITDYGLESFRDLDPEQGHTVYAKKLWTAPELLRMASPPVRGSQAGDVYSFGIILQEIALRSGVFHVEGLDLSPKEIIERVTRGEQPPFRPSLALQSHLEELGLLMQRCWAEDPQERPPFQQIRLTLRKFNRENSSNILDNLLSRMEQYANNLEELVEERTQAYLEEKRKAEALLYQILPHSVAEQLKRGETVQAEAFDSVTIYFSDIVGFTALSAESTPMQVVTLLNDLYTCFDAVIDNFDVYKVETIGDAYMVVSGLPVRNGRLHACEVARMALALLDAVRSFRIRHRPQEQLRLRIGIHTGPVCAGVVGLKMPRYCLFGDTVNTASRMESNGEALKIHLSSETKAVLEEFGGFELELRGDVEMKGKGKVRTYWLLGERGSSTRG

Activity change, negative = inhibition, inactive:
CCN1C(=NCCc2cccs2)N[C@@H](CCc2ccccc2)[C@H](C(=O)NCCc2cccs2)[C@H]1C -2.41%
c1ccc(-c2nc(-c3cccs3)c(NC3CCCCC3)o2)cc1 6.4%
COCOc1ccc(Br)cc1C(=O)[C@@H]1O[C@@H]1c1cccc(OC)c1 -0.761%
COC(=O)C1=C(C)N(Cc2ccccc2)C(=NCCc2cccs2)NC1c1cccc(C(F)(F)F)c1 (stereo not given) -9.07%
Cc1ccccc1Nc1oc(-c2ccccc2)nc1-c1cccs1 1.95%
FC(F)(F)c1ccc(-c2nc(-c3ccccc3)oc2NCc2ccccc2)cc1 -1.38%
COC(=O)C1=C(C(=O)OC)[C@@H]2N(C)c3ccccc3[C@@]23C[C@@H](CO)N(C(=O)Nc2ccc(C(F)(F)F)cc2)C3=N1 2.43%
CC(CCN1CCCc2nc(C)c(C)cc21)=NO[C@H](C)CN1CCCc2nc(C)c(C)cc21 5.74%
CCc1cc2c(nc1CC)CCN(CCC(C)=NOC[C@@H](C)[C@H](OCc1ccccc1)C(C)C)C2 4.48%
COc1cc2c(c(OC)c1OC)[C@@]1(c3ccccc3)CCCCC[C@H]1[C@@H]2NC(=O)C(F)(F)F -0.859%
CC(C)(C)Nc1oc(-c2ccccc2)nc1-c1cccc2ccccc12 -2.82%
C[C@@H]1C[C@H]2[C@@H](Cc3ccccc3)C(=O)N3[C@@H](C[C@@H](C)[C@@H]3c3ccccc3)[C@@H](Cc3ccccc3)C(=O)N2[C@H]1c1ccccc1 -0.405%
COc1cccc([C@H]2Oc3ccc(OC)cc3C(=NO[C@@H](C)CN3CCCCc4nc(C)c(C)cc43)[C@H]2O)c1 -0.354%
Cc1cc(C)cc(-c2cc3c(c(-c4c(O)c(-c5cc(C)cc(C)c5)cc5c4CCCC5)c2O)CCCC3)c1 -0.401%
CC=C(C)[C@H](O)C[Si](C)(C)c1ccccc1 3.41%
CCN1C(=NCc2cccc(C(F)(F)F)c2)NC(c2ccccc2)C(C(=O)OC)=C1C (stereo not given) -0.546%
CCN1C(=NCc2cccc(Cl)c2)NC(c2cccc(C(F)(F)F)c2)C(C(=O)OC)=C1C (stereo not given) 0.512%
C=CCC12C=C(OC)C(=O)C(C1=O)C(c1ccc(OC)cc1)C2C (stereo not given) -3.11%
CCCCn1c(C)cc2c(c1=O)[C@H]1O[C@](CCCCN3C(=O)c4ccccc4C3=O)(Cc3ccccc31)O2 -1.24%
C=C(C(=O)C(C)(C)O)C(O)c1ccc([N+](=O)[O-])cc1 (stereo not given) 0.422%
C[C@@H]1CC2=CCCC2[C@]2(O1)C(=O)N(Cc1ccc(F)cc1)c1cccc(Br)c12 (stereo not given in full) 0.402%
CCN1C(=S)NC(c2cccc(C(F)(F)F)c2)C(C(=O)OC)=C1C (stereo not given) -2.34%
Cc1ccccc1Nc1oc(-c2ccccc2)nc1-c1ccccc1F 11.1%
CC(CCN1CCCCc2nc(C)c(C)cc21)=NO[C@H](C)CN1CCCc2nc(C)c(C)cc21 12.9%
COC(=O)C1=C(C(=O)OC)[C@@H]2N(Cc3ccccc3)c3ccccc3[C@@]23C[C@@H](CO)N=C3N1 0.41%
FC(F)(F)c1cc(NC(=S)Nc2ccc3cc4ccccc4cc3c2)cc(C(F)(F)F)c1 3.24%
COC(=O)C1=C(C(=O)OC)[C@@H]2N(C)c3ccccc3[C@@]23C[C@@H](CO)N(C(=O)NC2CCCCC2)C3=N1 4.39%
CC1=CC[C@@H](COc2ccccc2)O[C@@]2(C1)C(=O)N(Cc1ccc(F)cc1)c1cccc(Br)c12 -9.98%
COC[C@@H](O)[C@H]1OCc2ccccc2[C@@H]1C=Cc1ccccc1 1.86%
COCOc1ccc(Br)cc1C(=O)C=Cc1ccc2c(c1)OCO2 -18%
COc1ccc(-c2nc(-c3ccccc3)c(NCc3ccccc3)o2)cc1 4.74%
COc1ccc([C@]23Cc4ccccc4[C@H](O2)C2=C(CC4(CCCCC4)OC2=O)O3)cc1 -1.94%
CN1c2ccccc2[C@@]2(O)C(=O)[C@@]1(C)[C@H]1Cc3ccccc3[C@H]12 -5.88%
CC(C)=NO[C@@H](C)CN1CCCc2nc(C)c(C)cc21 6.04%
CC12C=C(C=Cc3ccc(Br)cc3)C(C)(C1)[C@H](c1ccc(Br)cc1)CC2=O (stereo not given in full) 1.2%
CC1=CC[C@@H](COc2ccccc2)O[C@@]2(C1)C(=O)N(Cc1ccc(Br)cc1)c1cccc(Br)c12 3.58%
COC(=O)c1ccc(CN2C(=O)[C@@]3(CC(C)=CC[C@@H](COc4ccccc4)O3)c3ccccc32)cc1 3.11%
C=C(C)[C@@H]1CC2=C(OC)C(CC=C(C)C)(CC=C(C)C)C(=O)C(C(=O)c3ccccc3)=C2O1 0.698%
COc1ccc([C@@H](NC(=O)C(F)(F)F)C2CCCC=C2c2ccccc2)cc1OC (stereo not given in full) 6.08%

Potency, inactive:
COCOc1cc(OC)ccc1C(=O)C=Cc1ccc2c(c1)OCO2
